Source: PubChem BioAssay
T cruzi growth-1 – T. cruzi proliferation inhibition; T. cruzi beta-gal in NIH3T3, GalScreen luminescence, 90 h; inhibition, % at 8.34 µM; 77,000 tested, 5.9% active;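 active means mean inhibition above about 93%, with at least 55% of replicates each passing it, limit read from the data, passing the limit was not always enough; inconclusive means only one of those two conditions holds; inactive means neither condition holds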
C diff HTS – blocks growth of Clostridium difficile | 86,000 tested, 0.25% active | AID 1259249 | growth activity, negative = inhibition, % at 16 µg/mL (by protocol) | Clostridium difficile clinical isolate growth, OD600, 24 h; hits give low values;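 active means mean growth activity at or below -80% and every replicate also at or below -80%; inconclusive means mean at or below -80% but some replicate above -80%; inactive means mean growth activity above -80%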;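 further: 0% = DMSO wells and -100% = levofloxacin 16 µg/mL wells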
Pf Dd2 growth – blocks growth of Plasmodium falciparum Dd2 parasites. AID 1159554. 94,000 tested, 2.3% active. P. falciparum Dd2 growth, SYBR Green, 72 h; hits give low values. activity change, % at 10 µM; in the data active means activity change below about -80%; inconclusive means no clear call, values can overlap the other calls
T cruzi growth-2 – blocks T. cruzi growth in NIH3T3 host cells | T. cruzi beta-gal in NIH3T3, GalScreen luminescence, 90 h | 5,600 tested, 72% active | shares compounds with T cruzi growth-1 | inhibition, % at 8.35 µM;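 active means mean replicate inhibition above about 95% and at least 55% of replicates individually reaching it, limit read from the data; inconclusive means only one of the two criteria is met; inactive means neither criterion is met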
T cruzi growth-3 – inhibitors of T. cruzi proliferation; shares compounds with T cruzi growth-1; T. cruzi beta-gal in NIH3T3, GalScreen luminescence, 90 h; inhibition, % at 2.09 µM; 5,600 tested, 21% active;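 active means mean inhibition above about 95%, with at least 55% of replicates also reaching it, limit read from the data; inconclusive means meets just one of the two conditions; inactive means meets neither condition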;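 further: plate controls were neutral control median for no effect and positive control median for full effect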
NIH3T3 tox – NIH/3T3 (mouse) viability loss | shares compounds with T cruzi growth-1 | NIH/3T3 viability, CellTiter-Glo ATP luminescence, 90 h | cytotoxicity (signal decrease), % at 8.35 µM | 5,600 tested, 14% active | AID 651742;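 active means mean signal decrease across replicates above about 35% based on untreated-well scatter, with enough replicates individually passing, limit read from the data; inconclusive means no rule stated though some were filed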;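 further: 0% = median of neutral control wells and 100% = median of positive control wells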
3T3 cytotox 2 – cytotoxicity in mouse NIH/3T3 fibroblasts | shares compounds with T cruzi growth-1 | NIH/3T3 viability, CellTiter-Glo ATP luminescence, 90 h | inhibition, % at 24.9 µM | 5,600 tested, 56% active | AID 651744;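 active means mean loss of cell viability signal at or above a set limit, and enough replicates individually reaching it; inconclusive means meets only the mean limit or only the replicate share; inactive means meets neither condition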;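 further: 0% = median of neutral control wells and 100% = median of positive control wells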
* marks the source's active call; other numbers are inactive results; ? = inconclusive; . = no result shown; ! = not active in a repeat. Compounds with a hit are over-represented: about 6.7% of the library has one in this group of screens.

SMILES	T cruzi growth-1	C diff HTS	Pf Dd2 growth	T cruzi growth-2	T cruzi growth-3	NIH3T3 tox	3T3 cytotox 2
Cc1ccc(S(=O)(=O)N(C)C[C@H]2OCCCC[C@H](C)Oc3ccc(NS(=O)(=O)c4cccs4)cc3C(=O)N([C@H](C)CO)C[C@@H]2C)cc1	68	.	-45	.	.	.	.
C[C@H](CO)N1C[C@H](C)[C@H](CN(C)S(=O)(=O)c2cccc(C#N)c2)OCc2ccccc2-c2c(n(C)c3ccccc23)C1=O	101*	0	-83*	105*	42	-4	4
CCN(C[C@@H]1N[C@@H](CO)[C@@H]1c1ccc(C2=CCCC2)cc1)C(=O)c1ccncc1	55	3	-19	.	.	.	.
C[C@H](CO)N1C[C@H](C)[C@@H](CN(C)Cc2ccc(F)cc2)Oc2cc(C#CC(C)(C)O)ccc2S1(=O)=O	.	3	-1	.	.	.	.
COc1cccc(S(=O)(=O)N[C@@H]2CC[C@@H](CCn3cc(-c4ccc(F)cc4)nn3)O[C@H]2CO)c1	3	1	-40	.	.	.	.
CCC(=O)N[C@H]1CC[C@H](CC(=O)NCC2CCCCC2)O[C@H]1CO	41	.	1	.	.	.	.
OC[C@@H]1[C@@H](c2ccc(C#Cc3ccccc3)cc2)[C@@H]2CN(CC3CCOCC3)CCCCN12	?	2	-47	105*	65	52*	105*
C[C@@H]1CN([C@@H](C)CO)C(=O)c2cc(/C=C/c3ccccc3)cnc2O[C@H]1CN(C)Cc1ccccc1F	127*	6	-38	?	108*	5	105*
COc1ccccc1-c1ccc2n(c1=O)C[C@H]1[C@H](CO)[C@@H](C(=O)NCc3ccccc3F)N[C@@H]21	52	-5	7	.	.	.	.
CNC[C@@H]1[C@H](c2ccccc2)[C@H](CO)N1C(=O)Nc1cccc(OC)c1	44	-4	7	.	.	.	.
Cc1ccc(S(=O)(=O)N2C[C@@H](O)COC[C@H]3O[C@H](CC(=O)NCc4ccc(Cl)c(Cl)c4)CC[C@@H]32)cc1	58	.	-3	.	.	.	.
CCC(=O)Nc1ccc2c(c1)C(=O)N(C)[C@H]1CC[C@H](CC(=O)NCCCN(C)C)O[C@@H]1CO2	-9	-10	15	.	.	.	.
C[C@H]1CN([C@@H](C)CO)S(=O)(=O)c2ccc(C#CC(C)(C)O)cc2O[C@@H]1CN(C)Cc1ccc(-c2ccccc2)cc1	118*	1	-58	98*	112*	120*	104*
OC[C@H]1[C@H](c2ccc(C#CC3(O)CCCC3)cc2)[C@@H]2CN(Cc3cncnc3)CCCCN12	98*	-10	-13	82	40	4	-2
C[C@H]1CN([C@@H](C)CO)C(=O)c2cc(NC(=O)C3CCCCC3)ccc2O[C@H]1CN(C)Cc1ccc(-c2ccccc2)cc1	47	.	-15	.	.	.	.
COc1ccc(CN(C)C[C@H]2Oc3ccc(NC(=O)Nc4cccc5ccccc45)cc3C(=O)N([C@H](C)CO)C[C@H]2C)cc1	62	-1	14	.	.	.	.
C[C@H](CO)N1C[C@H](C)[C@H](CN(C)Cc2ccccc2)Oc2cc(C3=CCCC3)ccc2S1(=O)=O	108*	7	-31	108*	51	7	105*
C[C@@H]1CN([C@@H](C)CO)C(=O)c2cc(NS(=O)(=O)c3cn(C)cn3)ccc2O[C@@H]1CN(C)S(=O)(=O)c1cn(C)cn1	16	.	35	.	.	.	.
Cc1cccc(-c2ccc([C@@H]3[C@@H](CO)N4CCCCN(S(=O)(=O)c5cccs5)C[C@@H]34)cc2)c1	115*	1	13	106*	32	44*	70*
CNC[C@@H]1Oc2ncc(C#CCC3CCCC3)cc2C(=O)N([C@H](C)CO)C[C@@H]1C	57	6	-35	.	.	.	.
